This is a sample that favours compounds with a hit; in the whole collection about 2.4% have one here.
Pol iota inh – qHTS for Inhibitors of Polymerase Iota; DNA polymerase iota (Homo sapiens), Q9UNA4; Pol iota fluorescent replication assay, 10 min; Potency, µM (top dose mostly 115 µM), hits mostly inhibitors; 390,000 compounds, 1% hits
Target sequence (Q9UNA4 whole entry, looked up): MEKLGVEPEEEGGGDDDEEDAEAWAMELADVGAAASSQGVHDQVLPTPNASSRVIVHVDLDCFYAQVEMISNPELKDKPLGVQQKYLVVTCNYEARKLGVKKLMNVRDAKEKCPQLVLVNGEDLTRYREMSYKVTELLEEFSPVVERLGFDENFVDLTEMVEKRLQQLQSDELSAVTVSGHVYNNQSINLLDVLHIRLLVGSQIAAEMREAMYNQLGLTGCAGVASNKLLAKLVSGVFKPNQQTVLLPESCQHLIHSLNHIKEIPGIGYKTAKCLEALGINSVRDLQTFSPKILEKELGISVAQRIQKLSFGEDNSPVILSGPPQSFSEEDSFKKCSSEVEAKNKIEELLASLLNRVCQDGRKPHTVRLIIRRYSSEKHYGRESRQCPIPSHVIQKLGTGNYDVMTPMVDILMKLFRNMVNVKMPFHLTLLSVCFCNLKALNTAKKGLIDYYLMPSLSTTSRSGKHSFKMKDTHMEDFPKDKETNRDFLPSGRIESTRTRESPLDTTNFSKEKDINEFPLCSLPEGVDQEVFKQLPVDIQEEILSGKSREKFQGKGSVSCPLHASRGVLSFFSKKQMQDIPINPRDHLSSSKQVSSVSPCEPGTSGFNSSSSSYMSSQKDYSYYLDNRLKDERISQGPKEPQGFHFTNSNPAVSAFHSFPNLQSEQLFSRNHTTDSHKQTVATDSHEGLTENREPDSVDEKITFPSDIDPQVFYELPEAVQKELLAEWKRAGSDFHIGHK
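Pol iota at 10 nM preincubated 15 min with compounds at room temperature; reaction started with fluorescent substrate, 50 nM final. Fluorescence read kinetically at 0 and 10 min; buffer-only wells as negative control.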
Pol beta inh – qHTS Assay for Inhibitors of DNA Polymerase Beta. P06746. Pol beta primer extension/strand displacement, fluorescence kinetic. Potency, µM (series often up to 114 µM), hits mostly inhibitors. 340,000 compounds, 1.3% hits
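Human Pol beta at 10 nM; strand-displacement substrate 50 nM final. Compound exposure 15 min at room temperature before start, reaction 10 min at room temperature.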
WRN helicase inh – qHTS for Inhibitors of WRN Helicase | WRN helicase unwinding, fluorescent forked duplex, kinetic | Potency, µM (series often up to 114 µM), most hits filed as inhibitors | 360,000 compounds, 0.46% hits | AID 651768, 2012; also: nearly all actives have a fitted effect of over 55% in size
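Enzyme (20 nM final) and test compound sit together 15 min at room temperature before substrate addition. Substrate is a single-forked duplex oligonucleotide (100 nM) labelled with fluorophore and quencher, with 2 mM ATP; helicase unwinding raises red fluorescence, read kinetically.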
Pol eta inh-1 – qHTS for Inhibitors of Polymerase Eta | recombinant Pol eta, fluorescent DNA replication assay | DNA polymerase eta (Homo sapiens), Q9Y253 | Potency, µM (highest dose often 114 µM), actives largely listed as inhibitors | AID 588591, 2011 | 390,000 compounds, 1.2% hits
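Pol eta at 10 nM preincubated with compounds 15 min at room temperature; reaction started with fluorescent substrate (50 nM final) and read kinetically at 0 and 10 min.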
FEN1 inhibitor – qHTS Assay for the Inhibitors of Human Flap endonuclease 1 (FEN1). P39748. Recombinant FEN1 flap cleavage, fluorescence, 15 min. Potency, µM (doses to about 114 µM), most hits filed as inhibitors. 390,000 compounds, 0.35% hits. AID 588795, 2011; also: nearly all actives have a fitted effect of over 65% in size
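Potency values derive from four-parameter Hill fits of normalized qHTS data. The reaction used 10 nM FEN1 preincubated 15 min at room temperature with compound, then 50 nM DNA substrate, read at 0 and 15 min.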
Pol kappa inh-1 – qHTS for Inhibitors of Polymerase Kappa | DNA polymerase kappa (Homo sapiens), Q9UBT6 | purified Pol kappa, fluorescent DNA synthesis assay, 10 min | Potency, µM (highest dose often 107 µM), most hits filed as inhibitors | 400,000 compounds, 0.53% hits | AID 588579, 2011
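Pol kappa 10 nM + cpd, 15 min RT; start w/ substrate 50 nM final; fluorescence kinetic read, 0 and 10 min. Neg ctrl: buffer, no enzyme.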
BAZ2B inh – qHTS Assay for Inhibitors of BAZ2B: Hit Validation; Potency, µM, hits mostly inhibitors; AID 588809, 2011; shares compounds with Pol kappa inh-1; 25 compounds, 100% hits; AlphaScreen BAZ2B / biotin-H3K14Ac peptide displacement; calls by dose curve
BAZ2B bead ctr – qHTS Assay for Inhibitors of BAZ2B: Hit Validation in AlphaScreen Counterscreen | shares compounds with Pol kappa inh-1 | AlphaScreen biotin-His6 peptide bead counterscreen, signal decrease | Potency, µM (titrated, usually from 57.1 µM), usual class: inhibitors | 25 tested, under 10 active;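 active = clear concentration-dependent signal drop in the bead assay lacking the target, so a primary-screen artifact; inconclusive = weak, partial or single-dose response; inactive = no response, so a real primary hit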
TbPGK inh – qHTS for inhibitors of Phosphogylcerate Kinase: Hit Validation Screen. TbPGK coupled GAPDH assay, Kinase-Glo luminescence. shares compounds with Pol kappa inh-1. Potency, µM (top dose mostly 57.5 µM), hits mostly inhibitors. 500 compounds, 79% hits; also: nearly all actives have a fitted effect of over 65% in size
Pol iota confirm – qHTS for Inhibitors of Polymerase Iota: Confirmatory Assay for Cherry-picked Compounds | shares compounds with Pol kappa inh-1 | Pol iota primer extension, TAMRA/BHQ fluorescence | Potency, µM, hits mostly inhibitors | 1,500 compounds, 77% hits | AID 720496, 2013
GALK confirm – Confirmation Assay for Inhibitors of Human Galactokinase (GALK); shares compounds with Pol eta inh-1; purified GALK, Kinase-Glo ATP depletion luminescence; Potency, µM (series often up to 115 µM), actives largely listed as inhibitors; 150 compounds, 70% hits; AID 2015, 2009
Redox cycling – Confirmatory Assay for Inhibitors of Human Galactokinase (GALK): Phenol-HRP redox assay counterscreen | shares compounds with Pol eta inh-1 | 150 compounds, 40% hits | Potency, µM (highest dose often 115 µM), hits mostly inhibitors | Phenol red-HRP H2O2 redox cycling, absorbance 600 nm
HEK293 tox – Secondary Assay for Inhibitors of Human Galactokinase (GALK): HEK-293 Cell Viability Assay | shares compounds with Pol eta inh-1 | HEK-293 viability, ATP luminescence (CellTiter-Glo), 24/48 h | Potency, µM (series often up to 46.1 µM), most hits filed as inhibitors | 170 compounds, 10% hits | AID 2547, 2010
Pol kappa inh-2 – qHTS for Inhibitors of Polymerase Kappa: Confirmatory Assay for Cherry-picked Compounds | shares compounds with Pol eta inh-1 | purified Pol-kappa, fluorescent strand-displacement substrate | Potency, µM, actives largely listed as inhibitors | 920 compounds, 76% hits | AID 720501, 2013
Pol eta inh-2 – qHTS for Inhibitors of Polymerase Eta: Confirmatory Assay for Cherry-picked Compounds; Potency, µM, usual class: inhibitors; shares compounds with Pol eta inh-1; Pol eta primer extension, TAMRA/BHQ fluorescence, 10 min; 2,600 compounds, 64% hits
Hits are given with their value; n = inactive; u = inconclusive; x = not tested or not shown; [ ] = dose if it differs, or a comment. Unless noted, calls follow the shape of the dose curve; as a rule, active = well fitted curve in the direction sought with a large enough effect; inconclusive = small, poorly fitted or top-dose-only effect, or another doubt; inactive = no such curve, though single readings can be large; an effect the other way counts as inactive or inconclusive.

SMILES | Pol iota inh | Pol beta inh | WRN helicase inh | Pol eta inh-1 | FEN1 inhibitor | Pol kappa inh-1 | Pol iota confirm | Pol eta inh-2 | others
CCc1ccccc1N1C(=O)/C(=C/c2ccc(N3CCN(C)CC3)o2)C(=O)NC1=S | 11.2µM | n | 50.1µM | 8.91µM | u | 25.1µM | 59.7 | 9.53
CC(C)NC(=O)N1CCCC2(CCN(C(=O)Oc3ccccc3)CC2)C1 | x | x | x | x | x | n | x | x
O=C1c2ccccc2-c2cc3ccccc3cc21 | n | x | n | n | u | n | x | x
Cc1nc2ccccc2c(=O)n1-c1nccs1 | x | x | n | x | x | x | x | x
CCOc1ccc(/C=C2/C(=O)NC(=O)N(CCc3ccc(F)cc3)C2=O)cc1 | n | n | n | n | n | n | x | x
Cn1ncnc2c(=O)n(C)c(=O)nc1-2 | n | u | n[11.6 µM] | 0.708µM | n | n | 5.32 | 5.36 | TbPGK inh=1.46µM;GALK confirm=1.06µM;Redox cycling=0.595µM;HEK293 tox=3.15µM
Cc1ccc(-c2nc3c(=O)n(C)c(=O)nc-3n(C)n2)cc1 | n | x | x | x | n | n | 1.68 | 0.849
CCCCC(C)C(OC(=O)CC(CC(=O)O)C(=O)O)C(CC(C)CC(O)CCCCC(O)CC(O)C(C)N)OC(=O)CC(CC(=O)O)C(=O)O (stereo unspecified) | n | u | n | u | n | 79.4µM | x | 75.7
O=C(O)c1ccccc1-c1ccc(C=C2C(=O)N(c3ccccc3)C(=S)N(c3ccccc3)C2=O)o1 | u | 44.7µM | u | 17.8µM | u | u | x | 33.8 | Pol kappa inh-2=16.8
CCCN(CCC)[C@@H]1CCc2c(OC)cccc2[C@@H]1C | x | x | x | x | x | n[19.4 µM] | x | x
CC(C)(O)[C@@H]1[C@H]2OC(=O)[C@@H]1[C@]1(O)C[C@H]3O[C@]34C(=O)O[C@H]2[C@@]14C (tested in a mixture with another compound) | x | x | x | x | x | n[19.4 µM] | x | x
Cc1cc(/C=C2\C(=O)NC(=O)N(c3ccc(F)cc3)C2=O)c(C)n1-c1cccc(C(=O)O)c1 | 22.4µM | 28.2µM | n[11.6 µM] | 22.4µM | n | u | x | u | Pol kappa inh-2=37.7
Cc1ccccc1N1C(=O)NC(=O)/C(=C/c2ccc(N3CCOCC3)o2)C1=O | n | u | n | n | n | n | x | x
O=C1NC(=O)N(Cc2ccccc2Cl)C(=O)/C1=C/N1CCOCC1 | n | n | n | n | n | n | x | x
Cc1c(N=Cc2c(O)n(Cc3ccco3)c(=O)[nH]c2=O)c(=O)n(-c2ccccc2)n1C | u | u | n[11.6 µM] | 17.8µM | n | n | x | u
O=C1NC(=S)NC(=O)C1c1ccccc1 | n | x | n | n | n | n | x | x
C=C(C)C(=O)Nc1cccc(C2=NOC3(C2)C[C@@H](C(N)=O)N(C(=O)/C(C)=C/C)C3)c1 (stereo partly specified) | 35.5µM | 1.41µM | u | 2.51µM | n | 20µM | 29.9 | 6.75 | BAZ2B inh=3.98;BAZ2B bead ctr=n;TbPGK inh=u;Pol kappa inh-2=8.44
O=C1NC(=S)NC(=O)C12C(c1ccccc1)NC(=S)NC2c1ccccc1 (stereo unspecified) | 20µM | n | n | 50.1µM | n | n | x | u
CCCC[C@@H](C)[C@@H](OC(=O)C[C@@H](CC(=O)O)C(=O)O)[C@H](C[C@@H](C)C[C@H](O)CCCC[C@@H](O)C[C@H](O)[C@H](C)N)OC(=O)C[C@H](CC(=O)O)C(=O)O | x | x | x | x | x | n[19.4 µM] | x | x
Cc1ccc(N2C(=O)NC(=O)/C(=C/c3cnn(-c4ccc(C)cc4)c3)C2=O)cc1 | n | n | n | n | n | n | x | x
C=C1C([C@@H](O)C[C@H](C)C2O[C@@]3(CCCCO3)CC[C@H]2C)OC2CC[C@@]3(CC[C@@H](/C=C/[C@@H](C)C4CC(C)=C[C@]5(O4)O[C@H](C[C@@](C)(O)C(=O)O)CCC5O)O3)OC2[C@@H]1O (stereo partly specified) | x | x | x | x | x | n[19.4 µM] | x | x
CC(=O)Nc1ccc(N=Cc2c(O)n(Cc3ccco3)c(=O)[nH]c2=O)cc1 | 44.7µM | 25.1µM | u | u | n | u | 59.7 | 75.7 | Pol kappa inh-2=u
C=CCN1C(=O)NC(=O)/C(=C/c2cccn2C)C1=O | u | n | n | n | n | n | x | x
O=C1NC(=O)C(=Cc2ccc(SC3CCCCC3)o2)C(=O)N1 | 10µM | 20µM | u | 20µM | u | n | x | 47.8
O=c1c2ccccc2nc(-c2ccco2)n1-c1nccs1 | u | n | n | u | u | n | x | u
C=CCN1C(=O)NC(=O)/C(=C/c2ccoc2)C1=O | 20µM | 28.2µM | 50.1µM | 10µM | u | 44.7µM | 21.2 | 16.9

Assay outcomes from PubChem BioAssay.
